Holding throughout (test): DAPPL (digital affinity profiling via proximity ligation, sequencing); 10 mM Tris-HCl pH 7.5, 50 mM NaCl, 1 mM DTT, 4% glycerol, room temperature, 30 min; GST-TFs on glutathione beads, 16-mer random dsDNA library, 0.1% formaldehyde crosslink after washing; high values mean tight binding
In one experiment the target is T1, FEV (Homo sapiens, UniProt Q99581 1-238).
T1 sequence: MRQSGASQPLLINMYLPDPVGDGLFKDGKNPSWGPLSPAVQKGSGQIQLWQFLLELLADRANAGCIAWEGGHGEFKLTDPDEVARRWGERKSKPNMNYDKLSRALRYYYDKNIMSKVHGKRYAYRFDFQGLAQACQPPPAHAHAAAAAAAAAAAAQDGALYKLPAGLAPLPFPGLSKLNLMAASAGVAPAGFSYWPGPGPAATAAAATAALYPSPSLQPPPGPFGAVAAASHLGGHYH
The conditions noted are these: protein: recombinant; tags: N-terminal GST; dsDNA, one strand shown. In short, it runs like this: (§1)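 Each value of binding signal is a hexamer's read frequency for a factor divided by the same hexamer's frequency in the tag-only sample. Barcoded, bead-captured GST fusions of human transcription factors made in yeast were pooled with that sample and incubated with 200 nmole of a random double-stranded 16-mer DNA library in Tris/NaCl/DTT/glycerol buffer at room temperature for 30 min. Washing, 0.1% formaldehyde crosslinking, proximity ligation, PCR and Illumina NextSeq500 sequencing followed.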

Another experiment deals with ETV5 (Homo sapiens, UniProt P41161 1-510). The conditions noted are these: protein: recombinant; tags: N-terminal GST; dsDNA, one strand shown. In short, it runs like this:
as §1

Another experiment addresses HSF1 (Homo sapiens, UniProt Q00613 1-529). Particulars: protein: recombinant; tags: N-terminal GST; chain copies: 3; dsDNA, one strand shown. In short, it runs like this:
as §1

For the next experiment, the target named is T2, SPIC (Homo sapiens, UniProt Q8N5J4 1-248).
T2 sequence: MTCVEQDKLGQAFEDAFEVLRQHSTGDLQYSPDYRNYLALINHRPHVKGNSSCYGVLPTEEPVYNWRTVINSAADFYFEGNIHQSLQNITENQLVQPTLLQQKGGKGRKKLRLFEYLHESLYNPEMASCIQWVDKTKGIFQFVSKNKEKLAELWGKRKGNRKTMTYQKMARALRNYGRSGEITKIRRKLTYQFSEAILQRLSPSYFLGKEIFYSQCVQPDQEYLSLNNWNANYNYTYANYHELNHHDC
The conditions noted are these: protein: recombinant; tags: N-terminal GST; dsDNA, one strand shown. A digest of the protocol: as §1

A further experiment deals with ELF4 (Homo sapiens, UniProt Q99607 1-663). Particulars: protein: recombinant; tags: N-terminal GST; dsDNA, one strand shown. A digest of the protocol: as §1
Another experiment addresses T3, ELK4 (Homo sapiens, UniProt P28324-2 1-405).
T3 sequence: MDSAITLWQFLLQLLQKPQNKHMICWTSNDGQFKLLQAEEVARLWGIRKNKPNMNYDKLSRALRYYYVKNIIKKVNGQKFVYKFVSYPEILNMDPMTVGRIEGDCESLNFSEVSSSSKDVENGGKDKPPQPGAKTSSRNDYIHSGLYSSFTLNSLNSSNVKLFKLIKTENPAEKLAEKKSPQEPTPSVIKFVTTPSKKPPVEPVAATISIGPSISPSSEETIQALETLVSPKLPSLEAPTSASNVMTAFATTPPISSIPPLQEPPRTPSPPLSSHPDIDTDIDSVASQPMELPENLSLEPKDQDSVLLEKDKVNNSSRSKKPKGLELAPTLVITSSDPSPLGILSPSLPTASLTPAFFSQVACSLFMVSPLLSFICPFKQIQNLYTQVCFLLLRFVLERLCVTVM
The conditions noted are these: protein: recombinant; tags: N-terminal GST; dsDNA, one strand shown. A digest of the protocol: as §1

The next experiment has as its target T4, ETV2 (Homo sapiens, UniProt O00321 1-342).
T4 sequence: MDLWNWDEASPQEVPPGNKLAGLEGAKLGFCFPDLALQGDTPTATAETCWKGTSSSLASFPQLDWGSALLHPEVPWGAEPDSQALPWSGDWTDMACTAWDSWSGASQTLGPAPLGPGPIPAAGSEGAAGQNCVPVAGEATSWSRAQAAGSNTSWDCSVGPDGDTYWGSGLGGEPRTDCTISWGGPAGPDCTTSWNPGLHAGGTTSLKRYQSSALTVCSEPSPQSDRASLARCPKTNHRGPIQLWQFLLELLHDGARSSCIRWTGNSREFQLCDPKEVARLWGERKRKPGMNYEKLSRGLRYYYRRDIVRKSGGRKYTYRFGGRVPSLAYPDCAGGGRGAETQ
The conditions noted are these: protein: recombinant; tags: N-terminal GST; dsDNA, one strand shown. A digest of the protocol:
as §1

The target in the next experiment is T5, ELF3 (Homo sapiens, UniProt P78545 1-371).
T5 sequence: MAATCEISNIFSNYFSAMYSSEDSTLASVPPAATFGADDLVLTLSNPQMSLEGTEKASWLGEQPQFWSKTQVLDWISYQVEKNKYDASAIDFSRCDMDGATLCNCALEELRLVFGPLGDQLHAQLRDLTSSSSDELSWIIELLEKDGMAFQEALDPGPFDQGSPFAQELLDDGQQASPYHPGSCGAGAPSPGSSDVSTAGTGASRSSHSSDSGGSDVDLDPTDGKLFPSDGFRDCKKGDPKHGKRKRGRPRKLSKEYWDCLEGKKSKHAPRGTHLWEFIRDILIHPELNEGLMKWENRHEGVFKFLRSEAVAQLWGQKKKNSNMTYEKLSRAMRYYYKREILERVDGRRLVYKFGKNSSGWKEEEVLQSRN
The conditions noted are these: protein: recombinant; tags: N-terminal GST; dsDNA, one strand shown. In short, it runs like this: as §1

The next experiment has as its target CRX (Homo sapiens, UniProt O43186 1-299). Particulars: protein: recombinant; tags: N-terminal GST; dsDNA, one strand shown. In short, it runs like this:
as §1

The target in a further experiment is ETV1 (Homo sapiens, UniProt P50549 1-477). Particulars: protein: recombinant; tags: N-terminal GST; dsDNA, one strand shown. In short, it runs like this:
as §1

The target of the next experiment is T6, ERF (Homo sapiens, UniProt P50548 1-548).
T6 sequence: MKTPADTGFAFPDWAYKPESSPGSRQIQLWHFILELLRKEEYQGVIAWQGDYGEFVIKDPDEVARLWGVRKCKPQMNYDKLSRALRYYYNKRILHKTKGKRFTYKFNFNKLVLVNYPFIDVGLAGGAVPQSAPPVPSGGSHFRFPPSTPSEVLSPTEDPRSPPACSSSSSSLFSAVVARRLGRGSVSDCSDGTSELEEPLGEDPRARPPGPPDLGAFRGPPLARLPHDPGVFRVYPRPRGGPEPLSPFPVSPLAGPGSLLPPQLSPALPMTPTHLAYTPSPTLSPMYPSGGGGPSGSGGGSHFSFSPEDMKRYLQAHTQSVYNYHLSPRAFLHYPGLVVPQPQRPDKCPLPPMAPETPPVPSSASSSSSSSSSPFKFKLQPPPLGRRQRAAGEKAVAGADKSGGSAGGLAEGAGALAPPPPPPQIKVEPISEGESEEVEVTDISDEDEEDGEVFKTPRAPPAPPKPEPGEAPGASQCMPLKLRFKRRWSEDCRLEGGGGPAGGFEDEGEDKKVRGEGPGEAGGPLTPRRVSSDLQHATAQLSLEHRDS
Particulars: protein: recombinant; tags: N-terminal GST; dsDNA, one strand shown. A digest of the protocol:
as §1

The target in another experiment is T7, ETV3L (Homo sapiens, UniProt Q6ZN32 1-361).
T7 sequence: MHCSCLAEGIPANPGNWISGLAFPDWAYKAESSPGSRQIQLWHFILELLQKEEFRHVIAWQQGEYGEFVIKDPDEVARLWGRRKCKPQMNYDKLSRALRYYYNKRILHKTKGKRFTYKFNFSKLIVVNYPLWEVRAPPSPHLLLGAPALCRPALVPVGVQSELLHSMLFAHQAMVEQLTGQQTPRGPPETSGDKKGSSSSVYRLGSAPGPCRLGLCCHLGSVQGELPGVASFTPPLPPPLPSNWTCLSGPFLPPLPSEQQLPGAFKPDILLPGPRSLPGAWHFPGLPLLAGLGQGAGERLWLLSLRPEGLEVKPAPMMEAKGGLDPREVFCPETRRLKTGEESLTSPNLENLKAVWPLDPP
Particulars: protein: recombinant; tags: N-terminal GST; dsDNA, one strand shown. In short, it runs like this: as §1

The target in the next experiment is T8, ETS2 (Homo sapiens, UniProt P15036 1-469).
T8 sequence: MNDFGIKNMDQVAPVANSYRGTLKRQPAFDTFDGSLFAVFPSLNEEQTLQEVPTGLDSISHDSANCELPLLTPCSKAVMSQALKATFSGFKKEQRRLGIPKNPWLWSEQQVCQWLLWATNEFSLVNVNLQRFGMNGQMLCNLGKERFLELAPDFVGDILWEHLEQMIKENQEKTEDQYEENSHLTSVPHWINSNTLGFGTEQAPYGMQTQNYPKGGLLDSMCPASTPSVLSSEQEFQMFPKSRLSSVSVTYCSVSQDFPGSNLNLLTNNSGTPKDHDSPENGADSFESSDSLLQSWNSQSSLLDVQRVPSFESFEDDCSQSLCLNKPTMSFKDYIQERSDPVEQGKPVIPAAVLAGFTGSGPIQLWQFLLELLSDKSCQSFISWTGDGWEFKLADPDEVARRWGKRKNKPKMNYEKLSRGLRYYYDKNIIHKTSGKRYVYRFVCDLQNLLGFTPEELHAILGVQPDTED
The conditions noted are these: protein: recombinant; tags: N-terminal GST; dsDNA, one strand shown. A digest of the protocol:
as §1

The target in another experiment is T9, SPDEF (Homo sapiens, UniProt O95238 1-335).
T9 sequence: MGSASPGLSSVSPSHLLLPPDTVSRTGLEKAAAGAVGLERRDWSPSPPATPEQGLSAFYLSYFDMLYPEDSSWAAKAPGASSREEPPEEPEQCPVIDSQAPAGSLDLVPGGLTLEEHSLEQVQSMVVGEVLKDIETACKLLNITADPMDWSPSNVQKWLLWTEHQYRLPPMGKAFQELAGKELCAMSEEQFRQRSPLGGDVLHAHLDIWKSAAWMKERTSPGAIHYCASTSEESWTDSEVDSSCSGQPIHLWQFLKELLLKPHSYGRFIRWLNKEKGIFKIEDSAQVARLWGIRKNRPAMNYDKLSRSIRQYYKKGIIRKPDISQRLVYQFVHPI
Particulars: protein: recombinant; tags: N-terminal GST; dsDNA, one strand shown. In short, it runs like this: as §1

The next experiment concerns the target T10, ETV7 (Homo sapiens, UniProt Q9Y603 1-341).
T10 sequence: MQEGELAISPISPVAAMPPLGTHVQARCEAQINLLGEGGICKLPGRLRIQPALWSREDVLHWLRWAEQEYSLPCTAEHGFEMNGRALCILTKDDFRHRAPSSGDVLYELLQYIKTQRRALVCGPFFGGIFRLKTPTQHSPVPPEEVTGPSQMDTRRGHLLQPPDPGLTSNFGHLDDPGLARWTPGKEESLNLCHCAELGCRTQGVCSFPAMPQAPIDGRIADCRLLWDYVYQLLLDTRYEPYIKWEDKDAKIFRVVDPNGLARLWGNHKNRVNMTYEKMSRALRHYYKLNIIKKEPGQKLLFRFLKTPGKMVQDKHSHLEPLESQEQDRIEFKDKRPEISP
Particulars: protein: recombinant; tags: N-terminal GST; dsDNA, one strand shown. In short, it runs like this: as §1

In a further experiment the target is T11, ELF5 (Homo sapiens, UniProt Q9UKW6-2 1-255).
T11 sequence: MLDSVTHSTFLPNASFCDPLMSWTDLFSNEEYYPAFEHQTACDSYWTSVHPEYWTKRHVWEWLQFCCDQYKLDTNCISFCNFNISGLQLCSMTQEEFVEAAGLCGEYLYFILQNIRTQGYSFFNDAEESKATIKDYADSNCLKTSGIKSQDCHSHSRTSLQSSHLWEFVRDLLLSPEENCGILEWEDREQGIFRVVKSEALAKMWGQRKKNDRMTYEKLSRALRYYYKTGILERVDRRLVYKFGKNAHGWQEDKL
The conditions noted are these: protein: recombinant; tags: N-terminal GST; dsDNA, one strand shown. In short, it runs like this: as §1

Another experiment deals with T12, ETV3 (Homo sapiens, UniProt P41162-2 1-143).
T12 sequence: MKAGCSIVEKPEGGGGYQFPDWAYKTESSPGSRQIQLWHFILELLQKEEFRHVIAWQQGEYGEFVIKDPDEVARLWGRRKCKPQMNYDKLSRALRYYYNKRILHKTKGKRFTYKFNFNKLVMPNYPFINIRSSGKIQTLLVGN
Particulars: protein: recombinant; tags: N-terminal GST; dsDNA, one strand shown. In short, it runs like this:
as §1

For a further experiment, the target named is ETV6 (Homo sapiens, UniProt P41212 1-452). Particulars: protein: recombinant; tags: N-terminal GST; dsDNA, one strand shown. In short, it runs like this: as §1

The results in this text go back to article PMC7862700, “An all-to-all approach to the identification of sequence-specific readers for epigenetic DNA modifications on cytosine”.

ELF4, sequence (Q99607 whole entry): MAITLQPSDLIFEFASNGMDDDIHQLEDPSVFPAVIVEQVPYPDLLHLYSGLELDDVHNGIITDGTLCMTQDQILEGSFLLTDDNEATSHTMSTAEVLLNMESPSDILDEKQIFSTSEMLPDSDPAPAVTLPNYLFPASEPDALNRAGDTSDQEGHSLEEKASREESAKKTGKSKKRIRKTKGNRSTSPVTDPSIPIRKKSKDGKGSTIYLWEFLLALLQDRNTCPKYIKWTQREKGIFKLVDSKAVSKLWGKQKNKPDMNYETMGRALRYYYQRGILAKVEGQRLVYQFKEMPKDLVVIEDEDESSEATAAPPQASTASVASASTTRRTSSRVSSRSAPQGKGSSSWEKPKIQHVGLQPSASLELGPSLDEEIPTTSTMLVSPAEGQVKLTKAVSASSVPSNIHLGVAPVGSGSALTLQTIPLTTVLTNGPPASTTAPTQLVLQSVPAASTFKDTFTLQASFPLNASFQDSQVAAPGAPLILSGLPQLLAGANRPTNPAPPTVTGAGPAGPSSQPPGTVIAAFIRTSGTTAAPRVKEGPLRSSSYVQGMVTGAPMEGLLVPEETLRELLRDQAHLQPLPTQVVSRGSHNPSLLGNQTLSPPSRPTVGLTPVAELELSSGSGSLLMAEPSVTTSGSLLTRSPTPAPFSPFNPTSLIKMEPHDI
ETV6, sequence (P41212 whole entry): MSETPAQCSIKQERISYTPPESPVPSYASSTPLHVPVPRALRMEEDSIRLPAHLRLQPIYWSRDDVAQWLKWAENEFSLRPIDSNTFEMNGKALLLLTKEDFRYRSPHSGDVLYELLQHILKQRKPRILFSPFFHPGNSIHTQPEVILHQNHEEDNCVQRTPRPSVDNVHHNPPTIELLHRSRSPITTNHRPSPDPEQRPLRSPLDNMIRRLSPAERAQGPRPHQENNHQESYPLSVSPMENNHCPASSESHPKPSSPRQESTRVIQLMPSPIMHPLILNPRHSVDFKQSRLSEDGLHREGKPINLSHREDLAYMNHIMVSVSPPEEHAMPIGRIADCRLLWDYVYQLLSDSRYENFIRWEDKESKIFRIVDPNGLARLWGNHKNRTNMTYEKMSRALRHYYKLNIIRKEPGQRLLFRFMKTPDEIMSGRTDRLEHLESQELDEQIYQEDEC
CRX, sequence (O43186 whole entry): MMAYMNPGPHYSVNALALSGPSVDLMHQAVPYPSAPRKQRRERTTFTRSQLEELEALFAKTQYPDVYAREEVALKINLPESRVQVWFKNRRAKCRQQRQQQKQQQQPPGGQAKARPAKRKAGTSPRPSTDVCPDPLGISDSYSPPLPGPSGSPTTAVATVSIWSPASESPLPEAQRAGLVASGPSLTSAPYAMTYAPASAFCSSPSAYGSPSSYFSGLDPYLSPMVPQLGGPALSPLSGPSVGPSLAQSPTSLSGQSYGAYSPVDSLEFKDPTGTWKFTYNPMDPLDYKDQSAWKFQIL
ETV1, sequence (P50549 whole entry): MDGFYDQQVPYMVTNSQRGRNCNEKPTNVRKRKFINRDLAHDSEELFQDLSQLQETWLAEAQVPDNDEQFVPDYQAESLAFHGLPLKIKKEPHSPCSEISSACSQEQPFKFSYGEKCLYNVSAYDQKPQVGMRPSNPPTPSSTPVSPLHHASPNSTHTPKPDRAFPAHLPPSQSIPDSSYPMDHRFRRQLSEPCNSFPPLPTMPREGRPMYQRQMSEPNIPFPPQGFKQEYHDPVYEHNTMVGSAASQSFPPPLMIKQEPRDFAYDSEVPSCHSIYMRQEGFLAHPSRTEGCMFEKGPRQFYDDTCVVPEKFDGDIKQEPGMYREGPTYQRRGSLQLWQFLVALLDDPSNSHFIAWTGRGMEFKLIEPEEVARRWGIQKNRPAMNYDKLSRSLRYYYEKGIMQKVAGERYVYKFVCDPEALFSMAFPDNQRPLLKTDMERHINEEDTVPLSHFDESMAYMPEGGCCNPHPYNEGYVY
ETV5, sequence (P41161 whole entry): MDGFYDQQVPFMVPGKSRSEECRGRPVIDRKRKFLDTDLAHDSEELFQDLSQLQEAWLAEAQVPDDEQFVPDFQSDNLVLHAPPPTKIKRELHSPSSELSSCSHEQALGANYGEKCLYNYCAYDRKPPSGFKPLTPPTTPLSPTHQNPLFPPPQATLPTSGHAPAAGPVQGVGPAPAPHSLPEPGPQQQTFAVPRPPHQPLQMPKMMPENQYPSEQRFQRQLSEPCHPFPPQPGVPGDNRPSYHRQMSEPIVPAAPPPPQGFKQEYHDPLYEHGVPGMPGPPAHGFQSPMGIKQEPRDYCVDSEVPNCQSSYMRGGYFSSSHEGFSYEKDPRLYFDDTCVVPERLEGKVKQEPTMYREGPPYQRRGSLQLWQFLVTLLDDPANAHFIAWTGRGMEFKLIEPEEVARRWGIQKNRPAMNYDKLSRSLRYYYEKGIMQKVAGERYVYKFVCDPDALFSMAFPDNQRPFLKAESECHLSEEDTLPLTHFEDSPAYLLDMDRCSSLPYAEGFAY
HSF1, sequence (Q00613 whole entry): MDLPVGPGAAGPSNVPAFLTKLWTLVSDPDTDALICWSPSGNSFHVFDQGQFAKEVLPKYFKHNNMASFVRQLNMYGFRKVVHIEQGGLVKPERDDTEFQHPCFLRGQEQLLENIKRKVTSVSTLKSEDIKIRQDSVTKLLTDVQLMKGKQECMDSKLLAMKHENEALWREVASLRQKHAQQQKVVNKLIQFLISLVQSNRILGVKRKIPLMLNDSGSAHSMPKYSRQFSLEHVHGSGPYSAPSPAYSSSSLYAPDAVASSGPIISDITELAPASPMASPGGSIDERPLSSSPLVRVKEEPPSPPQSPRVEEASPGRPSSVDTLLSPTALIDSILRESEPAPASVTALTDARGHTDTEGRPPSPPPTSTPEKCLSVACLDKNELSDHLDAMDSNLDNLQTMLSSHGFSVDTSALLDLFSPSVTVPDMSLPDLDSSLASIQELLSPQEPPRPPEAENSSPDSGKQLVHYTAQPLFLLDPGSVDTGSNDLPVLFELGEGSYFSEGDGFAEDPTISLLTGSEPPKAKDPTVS

Take ACACTT: the binding signal is 1.68 fold enrichment (6-mer frequency, TF over GST control) with FEV; 1.67 fold enrichment (6-mer frequency, TF over GST control) with ETV5; 1.11 fold enrichment (6-mer frequency, TF over GST control) in the experiment with HSF1; 1.71 fold enrichment (6-mer frequency, TF over GST control) with SPIC; 1.55 fold enrichment (6-mer frequency, TF over GST control) in the experiment with ELF4; 1.49 fold enrichment (6-mer frequency, TF over GST control) with ELK4. Moreover, the binding signal with ETV2 is 1.58 fold enrichment (6-mer frequency, TF over GST control); with ELF3, 1.66 fold enrichment (6-mer frequency, TF over GST control); with CRX, 1.16 fold enrichment (6-mer frequency, TF over GST control); with ETV1, 1.77 fold enrichment (6-mer frequency, TF over GST control); with ERF, 1.51 fold enrichment (6-mer frequency, TF over GST control); with ETV3L, 1.64 fold enrichment (6-mer frequency, TF over GST control). In addition, the binding signal with ETS2 is 1.76 fold enrichment (6-mer frequency, TF over GST control); with SPDEF, 1.61 fold enrichment (6-mer frequency, TF over GST control); with ETV7, 1.78 fold enrichment (6-mer frequency, TF over GST control); in the experiment with ELF5, 2.02 fold enrichment (6-mer frequency, TF over GST control); with ETV3, 1.66 fold enrichment (6-mer frequency, TF over GST control); with ETV6 it was 1.95 fold enrichment (6-mer frequency, TF over GST control).
